Out of some 39,000 compounds screened, about 1,500 (3.8%) were called active. This is one part of a sample in which actives are shown more often than they occur.

Experimental findings from the antibiotic and cytotoxicity screens of Wong et al. (2023) are described below.

The assay has as its system HSkMC (human skeletal muscle cells). Briefly: cytotoxicity call (relative viability < 0.9). Conditions: 10 µM.
With `COc1ccc(NC(=O)Nc2ccc3c(c2)C(=O)N([C@@H](C)CO)C[C@@H](C)[C@H](CN(C)Cc2ccc(C(=O)O)cc2)OCCCC[C@@H](C)O3)cc1`, the cytotoxicity call was “inactive”.

`CCc1nc2ccc(C(=O)N3CCN(S(=O)(=O)CC)CC3)cn2c1N(C)C(=O)c1cccc(OC)c1`: the cytotoxicity call was “inactive”.

On to `O=C(C[C@H]1C[C@@H]2c3cc(NC(=O)NC4CCCC4)ccc3O[C@@H]2[C@@H](CO)O1)NCc1ccc(-c2ccccc2)cc1`, for which the cytotoxicity call is “active”.

With `Cc1cccc(-n2cc(CN)cn2)c1`, the cytotoxicity call is “inactive”.

For the compound `Cc1noc(C)c1NC(=O)N[C@H]1CC[C@@H](CC(=O)N2CCN(C)CC2)O[C@@H]1CO`, the cytotoxicity call was “inactive”.

Turning to `CCC(=O)Oc1ccc2c(c1)CCC1C2CCC2(C)C1CC(OC(=O)CC)C2OC(=O)CC` (configuration not stated), the cytotoxicity call was “inactive”.

`COc1ccc(S(=O)(=O)Nc2ccc3c(c2)C(=O)N([C@@H](C)CO)C[C@H](C)[C@H](CN(C)S(=O)(=O)c2ccccc2)O3)cc1`: the cytotoxicity call was “inactive”.

Consider `CCOC(=O)Cn1cnc2ccccc2c1=O`, for which the cytotoxicity call was “inactive”.

For `CO[C@@H]1CN(C)C(=O)c2ccc(NC(=O)Nc3ccccc3)cc2OC[C@@H](C)N(C(=O)CN(C)C)C[C@H]1C`, the cytotoxicity call is “inactive”.

As to `Cn1c(=O)c2c(nc(SCSc3nc4c(c(=O)n(C)c(=O)n4C)n3C)n2C)n(C)c1=O`, the cytotoxicity call is “inactive”.

Take `C[C@H]1CC=CC[C@H](c2cccc(Cl)c2)NC(=O)[C@@H](Cc2ccccc2)N(C)C(=O)c2ccccc2O1`: the cytotoxicity call is “inactive”.

`C[C@@H]1CN([C@H](C)CO)C(=O)c2c(c3ccccc3n2C)-c2ccccc2CO[C@@H]1CN(C)S(=O)(=O)c1ccc(C(F)(F)F)cc1`: the cytotoxicity call was “inactive”.

`CC(C)CC#Cc1ccc2c(c1)O[C@@H](CN(C)C(=O)Cc1cccnc1)[C@H](C)CN([C@@H](C)CO)S2(=O)=O`: the cytotoxicity call was “inactive”.

`COC(=O)C12CC3(C(=O)OC)CC(C(=O)OC)(CC(C(=O)OC)(C1)C3=O)C2=O`: the cytotoxicity call was “inactive”.

As for `CC(=N)NCc1cccc(CN)c1`, the cytotoxicity call was “inactive”.

On to `Cc1noc(C)c1NC(=O)Nc1ccc2c(c1)C(=O)N([C@@H](C)CO)C[C@H](C)[C@@H](CN(C)Cc1ccc3c(c1)OCO3)OCCCC[C@@H](C)O2`, for which the cytotoxicity call is “inactive”.

Turning to `COC(=O)c1c2oc(c1C(=O)OC)C(=O)N[C@H](Cc1ccccc1)Cn1cc(nn1)[C@@H](Cc1ccccc1)NC(=O)N[C@H](COC(=O)NCCCCCC(=O)NO)CC2`, the cytotoxicity call was “inactive”.

Regarding `C[C@@H]1CCCCO[C@H](CN(C)Cc2ccc(Cl)c(Cl)c2)[C@@H](C)CN([C@H](C)CO)C(=O)c2cc(NC(=O)NC3CCCCC3)ccc2O1`, the cytotoxicity call was “inactive”.

Regarding `COc1ccc(NC(=O)N(C)C[C@@H]2OCCCC[C@@H](C)Oc3ccc(NS(=O)(=O)c4ccccc4)cc3C(=O)N([C@@H](C)CO)C[C@H]2C)cc1`, the cytotoxicity call was “inactive”.

`C[C@@H]1CN([C@@H](C)CO)C(=O)c2cc(NC(=O)C3CCCCC3)ccc2O[C@@H]1CN(C)Cc1ccc(-c2ccccc2)cc1`: the cytotoxicity call is “active”.

On to `Cc1c(-c2ccnn2C)cc(C(=O)NCc2ccc(S(C)(=O)=O)cn2)c(=O)n1-c1cccc(C(F)(F)F)c1`, for which the cytotoxicity call is “inactive”.

Consider `COc1ccc(C2=NS(=O)(=O)N(C)C(C(=O)N3CCC(C(N)=O)CC3)=C2)cc1`, for which the cytotoxicity call was “inactive”.

For `CC(C)(C)c1ccc(C(=O)Nc2cccc(C(F)(F)F)c2)cc1`, the cytotoxicity call is “inactive”.

With `Cc1noc(C)c1NC(=O)Nc1cccc2c1O[C@@H](CN(C)C(=O)NC(C)C)[C@@H](C)CN([C@H](C)CO)C2=O`, the cytotoxicity call was “inactive”.

As to `O=C(C[C@@H]1C[C@@H]2c3cc(NC(=O)c4ccc5c(c4)OCO5)ccc3O[C@@H]2[C@@H](CO)O1)NCc1ccc(Oc2ccccc2)cc1`, the cytotoxicity call is “active”.

For `C[C@H]1CN([C@@H](C)CO)C(=O)c2cc(C#Cc3ccccc3F)cnc2O[C@@H]1CN(C)S(=O)(=O)c1ccccc1F`, the cytotoxicity call is “inactive”.

For the compound `CC(C)C[C@H](NC(=O)[C@H](CCc1ccccc1)NC(=O)CN1CCOCC1)C(=O)N[C@@H](Cc1ccccc1)C(=O)N[C@@H](CC(C)C)C(=O)[C@@]1(C)CO1`, the cytotoxicity call is “active”.

On to `C[C@H](CO)N1C[C@H](C)[C@@H](CN(C)C(=O)c2ccccc2)OCCCC[C@H](C)Oc2ccc(NC(=O)NC3CCCCC3)cc2C1=O`, for which the cytotoxicity call was “inactive”.

For the compound `CSCC[C@H](NC(=O)[C@@H](N)Cc1c[nH]c2ccccc12)C(=O)N[C@@H](CC(=O)O)C(=O)N[C@@H](Cc1ccccc1)C(N)=O`, the cytotoxicity call was “inactive”.

Take `C[C@H](CO)N1C[C@H](C)[C@H](CN(C)Cc2ccc(Cl)c(Cl)c2)OCCCC[C@H](C)Oc2ccc(NC(=O)c3ccccc3)cc2C1=O`: the cytotoxicity call is “inactive”.

`CCOC(=O)C1=CC(OC(CC)CC)C(NC(C)=O)C(N)C1.O=P(O)(O)O` (configuration not stated): the cytotoxicity call is “inactive”.

Regarding `O=C(C[C@H]1CC[C@@H]2[C@H](COC[C@H](O)CN2C(=O)c2ccncc2)O1)NC1CCC1`, the cytotoxicity call is “inactive”.

For the compound `COCCNC(=O)C[C@H]1CC[C@H]2[C@@H](COC[C@@H](O)CN2C(=O)Nc2ccc3c(c2)OCO3)O1`, the cytotoxicity call was “inactive”.

Consider `C[C@@H]1CCCCO[C@@H](CN(C)S(=O)(=O)c2ccc(Cl)cc2)[C@H](C)CN([C@@H](C)CO)C(=O)c2cc(NC(=O)Nc3cccc4ccccc34)ccc2O1`, for which the cytotoxicity call was “inactive”.

For the compound `O=C(C[C@H]1CC[C@H]2[C@@H](COC[C@@H](O)CN2S(=O)(=O)c2ccc(Cl)cc2)O1)NCC1CCCCC1`, the cytotoxicity call was “inactive”.

In the case of `CC(C)NC(=O)Nc1ccc2c(c1)CC(=O)N([C@@H](C)CO)C[C@@H](C)[C@H](CN(C)C(=O)NC1CCCCC1)O2`, the cytotoxicity call was “inactive”.

`C[C@@H]1CCCCO[C@H](CN(C)CC2CCCCC2)[C@@H](C)CN([C@H](C)CO)C(=O)c2cc(NC(=O)Nc3ccc(C(F)(F)F)cc3)ccc2O1`: the cytotoxicity call was “active”.

Turning to `Cc1ccc(S(=O)(=O)Nc2ccc3c(c2)C(=O)N([C@@H](C)CO)C[C@H](C)[C@H](CN(C)Cc2ccc(C(=O)O)cc2)OCCCC[C@@H](C)O3)cc1`, the cytotoxicity call was “inactive”.

Turning to `C[C@@H]1CN([C@H](C)CO)C(=O)c2cc(NC(=O)Cc3ccccc3)ccc2O[C@@H](C)CCCCO[C@@H]1CN(C)C(=O)C1CCCCC1`, the cytotoxicity call is “inactive”.

For `C[C@@H]1CCCCO[C@H](CN(C)C(=O)c2ccccc2)[C@H](C)CN([C@H](C)CO)C(=O)c2cc(NS(=O)(=O)c3ccc(Cl)cc3)ccc2O1`, the cytotoxicity call was “inactive”.

Take `C=CCC[C@H](Cc1ccc(F)cc1)C(=O)OC[C@H](Cc1c[nH]c2ccccc12)NC(=O)[C@H](CC=C)CC(=O)N[C@@H](CO)Cc1ccccc1`: the cytotoxicity call was “inactive”.

Turning to `CC(C)C[C@H]1NC(=O)[C@@H](CCCN)NC(=O)[C@H](C(C)C)NC(=O)[C@H]2CCCN2C(=O)[C@@H](Cc2ccccc2)NC(=O)[C@@H](CC(C)C)NC(=O)[C@@H](CCCN)NC(=O)[C@H](C(C)C)NC(=O)[C@H]2CCCN2C(=O)[C@@H](Cc2ccccc2)NC1=O`, the cytotoxicity call was “active”.

As for `C[C@H](CO)N1C[C@H](C)[C@H](CN(C)C(=O)c2ccc3c(c2)OCO3)Oc2cc(-c3cncnc3)ccc2S1(=O)=O`, the cytotoxicity call is “inactive”.

Consider `CC(C)NC(=O)Nc1ccc2c(c1)C(=O)N([C@@H](C)CO)C[C@H](C)[C@@H](CN(C)S(=O)(=O)c1ccccc1)O2`, for which the cytotoxicity call was “inactive”.

Take `C[C@H]1CN([C@@H](C)CO)C(=O)c2cccc(NC(=O)c3ccncc3)c2O[C@H]1CN(C)C(=O)Nc1ccc2c(c1)OCO2`: the cytotoxicity call is “inactive”.

Take `C[C@@H]1CN([C@@H](C)CO)C(=O)c2cccc(NS(C)(=O)=O)c2O[C@@H]1CN(C)S(=O)(=O)c1cccs1`: the cytotoxicity call was “inactive”.

As for `C[C@H](CO)N1C[C@H](C)[C@@H](CN(C)C(=O)Nc2cccc3ccccc23)OCCCC[C@H](C)Oc2ccc(NC(=O)NC3CCCCC3)cc2C1=O`, the cytotoxicity call was “active”.

As for `COc1ccc(CN(C)C[C@H]2OCCCC[C@H](C)Oc3ccc(NC(=O)Nc4cccc5ccccc45)cc3C(=O)N([C@H](C)CO)C[C@H]2C)cc1`, the cytotoxicity call was “active”.

As for `C[C@@H]1CN([C@H](C)CO)C(=O)c2cc(NC(=O)NC3CCCCC3)ccc2O[C@@H](C)CCCCO[C@H]1CN(C)Cc1ccc(C(F)(F)F)cc1`, the cytotoxicity call was “inactive”.

Consider `C[C@H]1CN([C@@H](C)CO)C(=O)c2cccc(NC(=O)Nc3ccc(C(F)(F)F)cc3)c2O[C@H]1CN(C)C(=O)Nc1ccc(C(F)(F)F)cc1`, for which the cytotoxicity call was “inactive”.

`C[C@@H]1CCCCO[C@H](CN(C)CC2CCCCC2)[C@H](C)CN([C@H](C)CO)C(=O)c2cc(NC(=O)CCC(F)(F)F)ccc2O1`: the cytotoxicity call is “inactive”.

As for `C[C@H](CO)N1C[C@H](C)[C@@H](CN(C)Cc2ccc(-c3ccccc3)cc2)Oc2c(NC(=O)Nc3ccccc3)cccc2C1=O`, the cytotoxicity call was “inactive”.

Regarding `COc1ccc(NC(=O)Nc2cccc3c2O[C@H](CN(C)Cc2ccc(Cl)c(Cl)c2)[C@@H](C)CN([C@@H](C)CO)C3=O)cc1`, the cytotoxicity call is “active”.

On to `C[C@@H]1CN([C@@H](C)CO)C(=O)c2cccc(NC(=O)Nc3ccc4c(c3)OCO4)c2O[C@@H]1CN(C)Cc1ccc(Oc2ccccc2)cc1`, for which the cytotoxicity call is “inactive”.

For the compound `COc1ccc(S(=O)(=O)N2CC(NC(=O)Cn3ccc(=O)n(C)c3=O)C2)cc1`, the cytotoxicity call is “inactive”.

Consider `CO[C@H]1CN(C)C(=O)c2cc(NC(=O)Nc3ccccc3F)ccc2OC[C@H](C)N(Cc2ccccc2C(=O)O)C[C@H]1C`, for which the cytotoxicity call is “inactive”.

For `C[C@@H]1CN([C@H](C)CO)C(=O)Cc2cc(NC(=O)Nc3ccc(F)cc3)ccc2O[C@H]1CN(C)Cc1ccc(-c2ccccc2)cc1`, the cytotoxicity call is “active”.
